# Source: the supplement of paper PMC8728848
# Shown is part of a subset that was picked to be rich in the strongest signals.
# How the values were obtained:
# Assay in all cases: glycan array binding signal (z-score within array); higher = stronger binding
# Conditions in all cases: glycan notation: IUPAC condensed, linker removed
# [1] = molecular target: Fuc(a1-2)Gal(b1-3)GalNAc(b1-4)[Neu5Ac(a2-3)]Gal(b1-4)Glc
# Outline: (§1)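 The binding signal is a Z-score computed within each array and averaged over linkers. Arrays of the same protein sequence at different concentrations or buffers were also averaged together. Data originate from 3228 arrays in the Consortium for Functional Glycomics database, kept only where the protein sequence was available.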
# [2] = molecular target: Fuc(a1-2)Gal(b1-4)GlcNAc(b1-3)Gal(b1-4)GlcNAc(b1-2)Man(a1-3)[Fuc(a1-2)Gal(b1-4)GlcNAc(b1-3)Gal(b1-4)GlcNAc(b1-2)Man(a1-6)]Man(b1-4)GlcNAc(b1-4)GlcNAc
# Outline: as §1
# [3] = molecular target: Fuc(a1-2)Gal(b1-4)[Fuc(a1-3)]GlcNAc(b1-3)Gal(b1-4)[Fuc(a1-3)]GlcNAc(b1-3)Gal(b1-4)[Fuc(a1-3)]GlcNAc
# Outline: as §1
# [4] = molecular target: Fuc(a1-2)[Gal(a1-3)]Gal(b1-4)GlcNAc(b1-3)GalNAc
# Outline: as §1
# [5] = molecular target: Fuc(a1-2)[Gal(a1-3)]Gal(b1-4)GlcNAc(b1-3)[Fuc(a1-2)[Gal(a1-3)]Gal(b1-4)GlcNAc(b1-6)]GalNAc
# Outline: as §1
# [6] = molecular target: Fuc(a1-2)[GalNAc(a1-3)]Gal(b1-4)GlcNAc(b1-2)Man
# Outline: as §1
# [7] = molecular target: Fuc(a1-2)[GalNAc(a1-3)]Gal(b1-4)GlcNAc(b1-6)GalNAc
# Outline: as §1
# [8] = molecular target: Fuc(a1-3)[Gal3S(b1-4)]GlcNAc6S
# Outline: as §1
# [9] = molecular target: Fuc(b1-3)GlcNAc
# Outline: as §1
# [10] = molecular target: Gal(a1-3)Gal(b1-4)GlcNAc
# Outline: as §1
# [11] = molecular target: Gal(a1-4)Gal(b1-4)GlcNAc(b1-3)Gal(b1-4)Glc
# Outline: as §1
# [12] = molecular target: Gal(b1-3)GalNAc(a1-3)[Fuc(a1-2)]Gal(b1-4)Glc
# Outline: as §1
# [13] = molecular target: Gal(b1-3)GalNAc(a1-3)[Fuc(a1-2)]Gal(b1-4)GlcNAc
# Outline: as §1
# [14] = molecular target: Gal(b1-3)GlcNAc(a1-3)Gal(b1-4)GlcNAc
# Outline: as §1
# [15] = molecular target: Gal(b1-3)GlcNAc(b1-2)[Gal(b1-3)GlcNAc(b1-6)]Man(a1-6)[Gal(b1-3)GlcNAc(b1-2)Man(a1-3)]Man(b1-4)GlcNAc(b1-4)GlcNAc
# Outline: as §1
# [16] = molecular target: Gal(b1-3)[Fuc(a1-4)]GlcNAc(b1-2)Man
# Outline: as §1
# [17] = molecular target: Gal(b1-3)[Fuc(a1-4)]GlcNAc(b1-3)Gal(b1-3)[Fuc(a1-4)]GlcNAc
# Outline: as §1
# [18] = molecular target: Gal(b1-4)Gal
# Outline: as §1
# [19] = molecular target: Gal(b1-4)GalNAc(a1-3)[Fuc(a1-2)]Gal(b1-4)GlcNAc
# Outline: as §1
# [20] = molecular target: Gal(b1-4)GlcNAc(b1-2)Man(a1-3)[Gal(b1-4)GlcNAc(b1-2)Man(a1-6)][GlcNAc(b1-4)]Man(b1-4)GlcNAc(b1-4)[Fuc(a1-6)]GlcNAc
# Outline: as §1
# [21] = molecular target: Gal(b1-4)GlcNAc(b1-2)Man(a1-3)[GlcNAc(b1-4)][Gal(b1-4)GlcNAc(b1-2)Man(a1-6)]Man(b1-4)GlcNAc(b1-4)GlcNAc
# Outline: as §1
# [22] = molecular target: Gal(b1-4)GlcNAc(b1-2)Man(a1-6)[GlcNAc(b1-2)Man(a1-3)]Man(b1-4)GlcNAc(b1-4)GlcNAc
# Outline: as §1
# [23] = molecular target: Gal(b1-4)GlcNAc(b1-2)[Gal(b1-4)GlcNAc(b1-6)]Man(a1-6)[GlcNAc(b1-4)][Gal(b1-4)GlcNAc(b1-2)[Gal(b1-4)GlcNAc(b1-4)]Man(a1-3)]Man(b1-4)GlcNAc(b1-4)[Fuc(a1-6)]GlcNAc
# Outline: as §1
# [24] = molecular target: Gal(b1-4)GlcNAc(b1-3)Gal(b1-4)GlcNAc(b1-2)[Gal(b1-4)GlcNAc(b1-3)Gal(b1-4)GlcNAc(b1-6)]Man(a1-6)[Gal(b1-4)GlcNAc(b1-3)Gal(b1-4)GlcNAc(b1-2)Man(a1-3)]Man(b1-4)GlcNAc(b1-4)[Fuc(a1-6)]GlcNAc
# Outline: as §1
# [25] = molecular target: Gal(b1-4)GlcNAc(b1-3)GalNAc
# Outline: as §1
# [26] = molecular target: Gal3S(b1-3)GalNAc
# Outline: as §1
# [27] = molecular target: Gal4S(b1-4)GlcNAc
# Outline: as §1
# [28] = molecular target: Gal6P(b1-4)GlcNAc
# Outline: as §1
# [29] = molecular target: GalNAc(b1-4)GlcNAc6S
# Outline: as §1
binder,measurement,setting,value
SSR2 (Sclerotium rolfsii) (protein) MVYKITVRVYQTNPDAFFHPVEKTVWKYANGGTWSITDDQHVLTMGGSGTSGTLRFHADNGESFTATFGVHNYKRWCDIVTNLAADETGMVINQQYYSQKNREEARERQLSNYQVKNAKGRNFQIVYTEAEGNDLHANLIIG,glycan array binding signal (z-score),[1],-0.282
same,glycan array binding signal (z-score),[2],-0.273
same,glycan array binding signal (z-score),[3],-0.294
same,glycan array binding signal (z-score),[4],-0.285
same,glycan array binding signal (z-score),[5],-0.277
same,glycan array binding signal (z-score),[6],-0.275
same,glycan array binding signal (z-score),[7],-0.297
same,glycan array binding signal (z-score),[8],-0.279
same,glycan array binding signal (z-score),[9],-0.269
same,glycan array binding signal (z-score),[10],-0.292
same,glycan array binding signal (z-score),[11],-0.285
same,glycan array binding signal (z-score),[12],3.93
same,glycan array binding signal (z-score),[13],2.96
same,glycan array binding signal (z-score),[14],-0.278
same,glycan array binding signal (z-score),[15],-0.286
same,glycan array binding signal (z-score),[16],-0.286
same,glycan array binding signal (z-score),[17],-0.272
same,glycan array binding signal (z-score),[18],-0.288
same,glycan array binding signal (z-score),[19],-0.279
same,glycan array binding signal (z-score),[20],-0.287
same,glycan array binding signal (z-score),[21],-0.259
same,glycan array binding signal (z-score),[22],3.34
same,glycan array binding signal (z-score),[23],-0.266
same,glycan array binding signal (z-score),[24],-0.229
same,glycan array binding signal (z-score),[25],-0.281
same,glycan array binding signal (z-score),[26],4.27
same,glycan array binding signal (z-score),[27],-0.297
same,glycan array binding signal (z-score),[28],-0.287
same,glycan array binding signal (z-score),[29],-0.294
